# The list is not random: actives were taken first. Their share in the collection is about 3.7%.
# Mtb FBA inh: Mtb FBA enzyme inhibitors, primary screen, biochemical, fluorescence, strain H37Rv; purified M. tuberculosis FBA, fluorescence read-out; inhibition, % at 1 µM; actives 2.3% (n = 360,000); AID 588726, 2011; in the data active = inhibition above about 27%;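 note: 0% = vehicle and 100% = reference inhibitor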
# Rv3671c protease: Rv3671c serine protease inhibitors, primary screen, biochemical, fluorescence polarization, M. tuberculosis H37Rv; AID 2606, 2010; P9WHR9; inhibition, % at 5.96 µM; actives 0.048% (n = 320,000); in the data active = inhibition above about 38%;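 note: extracellular domain of Rv3671c used as enzyme; 0% = enzyme with DMSO and 100% = no enzyme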
# Target sequence (P9WHR9 whole entry, looked up, the tested form may be a part): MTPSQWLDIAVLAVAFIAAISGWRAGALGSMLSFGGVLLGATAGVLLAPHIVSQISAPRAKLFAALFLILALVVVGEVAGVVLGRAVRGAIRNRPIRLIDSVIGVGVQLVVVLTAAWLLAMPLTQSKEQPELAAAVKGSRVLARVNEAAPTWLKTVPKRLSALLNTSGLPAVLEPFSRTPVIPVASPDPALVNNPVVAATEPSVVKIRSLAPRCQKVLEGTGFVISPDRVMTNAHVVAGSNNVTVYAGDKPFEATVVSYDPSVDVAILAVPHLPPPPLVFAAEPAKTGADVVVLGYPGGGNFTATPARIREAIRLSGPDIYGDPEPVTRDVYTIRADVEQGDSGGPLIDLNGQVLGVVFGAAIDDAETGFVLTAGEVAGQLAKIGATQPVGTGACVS
# Mtb UGM inh: M. tuberculosis UGM enzyme inhibitors, primary screen, biochemical, fluorescence polarization, single point; actives 0.06% (n = 320,000); AID 504406, 2011; inhibition, % at 10 µM; purified UGM, fluorescence polarization probe displacement; in the data active = inhibition above about 10%, passing the limit was not always enough
# FadD28 binding: inhibitors of FadD28 bisubstrate probe binding, primary screen, biochemical, fluorescence polarization, single point; inhibition, % at 12.5 µM; actives 0.22% (n = 360,000); in the data active = inhibition above about 8.5%, passing the limit was not always enough
# GDH-TPI inh: GDH-TPI coupling enzyme inhibitors, primary screen, artefact control for M. tuberculosis FBA inhibitor project, biochemical, absorbance, full deck | GDH-TPI coupled enzyme counterscreen, NADH absorbance | inhibition, % at 4.8 µM | actives 1.2% (n = 360,000); in the data active = inhibition above about 30%;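 note: 0% = DMSO wells and 100% = wells lacking the enzyme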
# Mtb bLac sens: beta-lactam sensitization of Mtb H37Rv, H37Rv; actives 0.27% (n = 330,000); inhibition, % at 25 µM; M. tuberculosis H37Rv growth with meropenem, percent inhibition; call rule not given here;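 note: growth measured after seven days incubation then overnight dye step; 0% = bacteria only wells and 100% = bacteria with antibiotic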
# * marks the source's active call; other numbers are inactive results; ? = inconclusive; nt = no result shown; + = active, no number.
SMILES,Mtb FBA inh,Rv3671c protease,Mtb UGM inh,FadD28 binding,GDH-TPI inh,Mtb bLac sens
Cn1c(=O)c(NC2CCCCC2)c2c3c(cccc31)C(=O)c1ccccc1-2,-5,nt,nt,-1,-3,nt
Nc1cc(C(F)(F)F)ccc1C(=O)O,76*,12,-2,3,9,-5
O=C(NNC(=S)NC(=O)c1cccc([N+](=O)[O-])c1)c1ccc(Br)cc1,0,-5,3,2,17,97
Cc1cc(NC(=O)c2sc(Nc3cccc(C(F)(F)F)c3)nc2N)no1,-1,10,1,-1,33*,38
CC(=O)c1ccc(-c2ccc(/C=C(/Sc3n[nH]c(C)n3)C(=O)O)o2)cc1,-17,7,3,-1,39*,23
CN(/N=C/c1ccccc1O)C(=S)c1ccccc1,1,0,-1,-1,32*,11
CCN(CC)c1ccc(Nc2cc3n(c(=O)n2)CCc2cc(OC)c(OC)cc2-3)cc1,1,1,0,-3,38*,3
CCCCCn1cc(C(=O)C(=O)N2CCOCC2)c2ccccc21,-3,-14,3,-4,13,?
C=CCNc1oc(-c2ccc(OC)cc2)nc1C#N,127*,-2,3,-2,8,7
CCCN1CCN(CCCNC(=O)c2cc3c(s2)-c2c(C)cccc2OC3)CC1,+,-9,-1,-6,21,3
O=C(O)c1ccc(N/N=C/C(Br)=C/c2ccccc2)cc1,1,1,1,?,66*,5
C=CCC1S/C(=N/N=C/c2cccs2)NC1=O (configuration not stated),-3,3,-3,-1,53*,40
CCOc1cc(C(=O)N/N=C/C(Br)=C/c2ccccc2)cc(OCC)c1OCC,-3,-35,1,-3,32*,-4
Cc1nn(C)c(C)c1-c1c(C#N)c(N)nc2c1CCCCCC2,46*,-8,0,0,16,17
N#Cc1c(NC(=O)c2ccc(-c3ccccc3[N+](=O)[O-])o2)sc2c1CCCC2,-10,-18,1,-1,32*,-2
Cc1cc(C)cc(NC(=O)C2COc3ccccc3O2)c1 (configuration not stated),-4,nt,nt,-2,3,nt
CC(C)(C)OC(=O)NCCC(=O)N/N=C/c1ccc2ncccc2c1,2,-5,1,0,3,3
Cc1ccc(-c2cc(-c3ccccc3)nc(N)c2C#N)o1,133*,-11,-1,-4,-2,-2
CC(=O)Nc1ccc(-c2nc3ccc(NC(C)=O)cc3o2)cc1,+,-2,0,0,10,-3
Cn1c(C(=O)NCC2CCCO2)cc2c(=O)n3ccccc3nc21 (configuration not stated),+,0,1,-3,14,-4
Cc1ccc(OCC(=O)N/N=C\c2ccc(-c3cccc(C(=O)O)c3)o2)c(C)c1,9,1,3,-3,24,8
CCOc1cccc(C=NNc2ccc(S(=O)(=O)Nc3ccccc3C(=O)O)cc2[N+](=O)[O-])c1O,-4,10,-4,17*,16,1
COc1ccc(/C=C(/NC(=O)c2ccccc2)C(=O)N/N=C/c2sccc2C)cc1,-1,0,-1,0,52*,-1
N#Cc1ccc2c(c1)nc1ccccn12,+,10,-2,0,8,5
CC(=O)c1c(COC(=O)c2cccc(C)c2)nc2ccccc2[n+]1[O-],2,3,0,-2,31*,0
SMILES,Mtb FBA inh,Rv3671c protease,Mtb UGM inh,FadD28 binding,GDH-TPI inh,Mtb bLac sens
CC(C)(C)c1ccc(C(=O)Nc2cccc(-n3cnnn3)c2)cc1,2,-24,-1,-6,-12,72
O=[N+]([O-])c1ccc(/C=N/NC(=S)Nc2ccccc2)o1,0,5,-2,-1,4,65
COc1ccc(OC)c(/C=N/NC(=O)c2ccncc2)c1,0,1,-2,0,19,98
COc1ccccc1NS(=O)(=O)c1cccc(C(=O)N/N=C/c2ccc(C)o2)c1,-1,2,-1,-3,41*,-3
COc1ccc2[nH]c3nc(SCC(=O)NNC(=O)c4ccc(OC)c(OC)c4)nnc3c2c1,0,-10,0,-1,41*,4
COc1ccc(OCC(=O)N/N=C/c2ccc(N(C)C)cc2)cc1,21,2,2,0,34*,-7
O=C1[C@H]2CCC=C[C@H]2[C@H](c2cccc(Br)c2)N1Cc1ccccc1,-1,nt,nt,-2,5,nt
CC(C)C[C@@H](CN1CCC[C@@H]1CN1C(=S)NC[C@@H]1Cc1ccc(O)cc1)N1C[C@H](Cc2ccc(O)cc2)N(CCc2ccccc2)C1=S,2,nt,nt,-2,nt,nt
CC(NC(=O)c1cc2c(=O)n3ccccc3nc2n(CC2CCCO2)c1=N)c1ccccc1 (configuration not stated),+,-12,2,0,18,4
COc1cccc(C2c3[nH]c4ccccc4c3C[C@H]3C(=O)N(CCCO)CC(=O)N23)c1OC (some centres not stated),-1,-4,-1,0,6,-2
CCN(CC)c1ccc(/C=N/NC(=O)c2cc3ccccc3[nH]2)cc1,10,8,-1,2,32*,5
COC(=O)C1(C)NC(c2ccc(O)cc2)C2C(=O)N(c3ccc(F)cc3)C(=O)C21 (configuration not stated),-1,-8,0,0,6,-17
CC(=O)c1ccc(N2CCN(S(=O)(=O)c3ccc4c(c3)C(Cl)(Cl)C(=O)N4)CC2)cc1,0,nt,nt,-2,32*,nt
O=C(C#Cc1ccccc1)c1ccco1,0,-1,-3,-3,23,100
Cc1ccc(N(C)S(=O)(=O)c2cccc(C(=O)NCCCN3CCCC3=O)c2)cc1,-2,5,-2,-2,0,13
O=c1oc(-c2ccc(O)c(O)c2)cc2cccc(O)c12,-1,-24,nt,2,13,-2
CN(C)Cc1c(O)c(Cl)cc2c3c(c(=O)oc12)CCCC3,+,-2,1,2,19,12
COc1ccc(N2CCN(C(=O)c3cc4c(s3)-c3ccccc3OC4)CC2)cc1,4,10,-3,-1,12,0
O=C(c1ccc(F)cc1)c1cc2ccc(O)cc2oc1=O,-6,-4,0,0,10,1
C[C@@H]1COC(=O)[C@@H](CC(=O)OC(C)(C)C)C/C=C\C[C@H](CC(=O)NCCO)C(=O)N1,0,0,2,-3,2,0
Cc1cn([C@H]2C[C@H](O)[C@@H](CCC(=O)NCCN3CCCCC3)O2)c(=O)[nH]c1=O,0,nt,nt,-2,2,nt
O=C(N/N=C/c1ccc[nH]1)c1cc(-c2cccs2)nc2ccccc12,8,-4,-3,-4,14,56
COc1ccc2[nH]c(C(=O)N/N=C/c3ccccc3OC)cc2c1,5,-11,0,-2,38*,-4

# Screening results: PubChem, several laboratories
